DAX1 inh-1: DAX1 (NR0B1) inhibitors on StAR promoter, primary screen, cell-based, luminescence, SF-1 (NR5A1), full-length DAX-1; HEK293T StAR-luciferase reporter, SF-1/DAX-1 repression relief; inhibition, % at 6.8 µM; 1.1% of 370,000 active; AID 652010, 2013;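 active means inhibition above the mean over all tested compounds plus 3 SD, cut at about 3.6% in these data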;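 further: 0% = DAX-1 cells with DMSO and 100% = cells lacking DAX-1 with DMSO; higher inhibition means more luminescence from relief of DAX-1 repression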
hgDAF12 agonist: H. glycines DAF-12 receptor agonists, primary screen, cell-based, luminescence, HEK293, GAL4 fusion, UAS-luciferase; Nuclear hormone receptor DAF-12 (Heterodera glycines), GAL4 fusion; HEK293 GAL4-hgDAF12 UAS-luciferase reporter, agonist luminescence; normalized to butyrate control; activation, % at 6.8 µM; 1.8% of 370,000 active; AID 687014, 2013;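 active means activation above a cutoff set at the mean of all screened compounds plus 3 SD, cut at about 10% in these data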;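 further: 0% = DMSO wells and 100% = sodium butyrate wells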
DAX1 inh-2: DAX1 (NR0B1) inhibitors, primary screen, cell-based, HEK293, Gal4-DAX1, luciferase luminescence | Nuclear receptor subfamily 0 group B member 1 (Homo sapiens), P51843 | HEK293 Gal4-DAX1 luciferase reporter | inhibition, % at 6.75 µM | 0.99% of 340,000 active | AID 504766, 2011;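 active means inhibition above the mean over all tested compounds plus 3 SD, cut at about 4.2% in these data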;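 further: 0% = DAX1-transfected cells with DMSO and 100% = empty-vector control cells with DMSO; inhibition shows as a rise in luminescence from relieved DAX1 repression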
Target sequence (P51843 207-470 limits assumed): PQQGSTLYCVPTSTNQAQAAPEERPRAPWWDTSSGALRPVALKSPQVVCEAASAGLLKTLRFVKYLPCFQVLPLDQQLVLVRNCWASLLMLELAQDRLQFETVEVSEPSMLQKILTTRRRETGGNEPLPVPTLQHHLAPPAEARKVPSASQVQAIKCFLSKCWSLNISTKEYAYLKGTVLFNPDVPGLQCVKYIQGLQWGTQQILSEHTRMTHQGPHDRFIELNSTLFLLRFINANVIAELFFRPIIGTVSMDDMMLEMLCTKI
ssDAF12 agonist: S. stercoralis DAF-12 nuclear receptor activators, primary screen, cell-based, luminescence, HEK293, GRIP1 co-expression, lit1-tk-luc. Nuclear hormone receptor DAF-12 (Strongyloides stercoralis). HEK293 ssDAF-12/GRIP1 lit1-tk-luc reporter; % of 3 µM dafachronic acid response. activation, % at 6.8 µM. 1% of 370,000 active;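 active means activation above the mean over all tested compounds plus 3 SD, cut at about 0.9% in these data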;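 further: 0% = DMSO-only wells and 100% = 3 µM delta7-dafachronic acid wells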
hcDAF-12 act: H. contortus DAF-12 nuclear receptor activators, primary screen, cell-based, luminescence, HEK293, lit1-tk-luc reporter; HEK293 hcDAF-12 lit1-tk-luc reporter; 0% DMSO, 100% Δ7-dafachronic acid; activation, % at 6.8 µM; 1.4% of 370,000 active;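 active means activation above the mean of all tested compounds plus 3 SD, cut at about 5.5% in these data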;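 further: 100% = response to 3 µM Δ7-dafachronic acid high control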
LXR ag: LXR agonists, Gal4 luciferase reporter, confirmation, counter-screen for hcDAF-12 agonist project, cell-based, luminescence, HEK293, H. contortus campaign | shares compounds with hcDAF-12 act | HEK293 Gal4-LXR tk-luc reporter, 24 h; normalized: DMSO 0%, positive control 100% | activation, % at 6.8 µM | 3,400 tested, under 10 active | AID 743027, 2013;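 active means mean percent activation of the reporter above a cutoff set as the average over tested compounds plus their standard deviation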
hcDAF12 conf: H. contortus DAF-12 receptor agonists, confirmation, cell-based, luminescence, HEK293, lit1-tk-luc, triplicate; 61% of 3,400 active; HEK293 hcDAF-12 lit1-tk-luc reporter; % of Δ7-dafachronic acid response; shares compounds with hcDAF-12 act; activation, % at 6.8 µM;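 active means mean activation across triplicate tests above the threshold derived from the earlier primary screen, cut at about 5.5% in these data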;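 further: 0% = DMSO only wells and 100% = 3 µM Δ7-dafachronic acid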
* hit, by the source's call. This is a sample that favours compounds with a hit; in the whole collection about 4.1% have one here.

How did COc1ccc([C@H]2OC(=O)C[C@H]2C(=O)N2CCN(C(=O)C3CCCO3)CC2)cc1OC (stereo partly drawn) do in these assays?
DAX1 inh-1: 1; hgDAF12 agonist: 1; ssDAF12 agonist: -2; hcDAF-12 act: 0

Results for COc1ccc(NC(=O)/C=C/c2ccc(F)cc2)cn1 ?
DAX1 inh-1: 1; hgDAF12 agonist: 6; DAX1 inh-2: 0; ssDAF12 agonist: -1; hcDAF-12 act: 0

Results for COC(=O)[C@H](CC(C)C)N1Cc2nnn(CC3CCCCC3)c2-c2ccccc2S1(=O)=O ?
DAX1 inh-1: 0; hgDAF12 agonist: 1; ssDAF12 agonist: -2; hcDAF-12 act: -3

Results for CC(C)=N/N=C(/c1ccc([N+](=O)[O-])cc1)C12CN3CN(CN(C3)C1)C2 ?
DAX1 inh-1: 0; hgDAF12 agonist: -1; DAX1 inh-2: 0; ssDAF12 agonist: -1; hcDAF-12 act: 6.9*; LXR ag: 0; hcDAF12 conf: 0

What do the screens show for `Cc1nc2cc(-c3ccc(Cl)cc3)nn2c(NCCN(C)C)c1C`?
DAX1 inh-1: 1; hgDAF12 agonist: 6; DAX1 inh-2: 2; ssDAF12 agonist: 1.5*; hcDAF-12 act: 13*; LXR ag: 0; hcDAF12 conf: 7.5*

How did Cn1c(Cl)c(C(=O)Nc2ccc(Cl)cc2)c2ccccc21 do in these assays?
DAX1 inh-1: 0; hgDAF12 agonist: 8; DAX1 inh-2: 3; ssDAF12 agonist: 1; hcDAF-12 act: 6.8*; LXR ag: 0; hcDAF12 conf: 5.9*

What do the screens show for `Nn1cnc2scc(-c3ccc(Cl)cc3)c2c1=O`?
DAX1 inh-1: 0; hgDAF12 agonist: 9; DAX1 inh-2: 1; ssDAF12 agonist: 1.7*; hcDAF-12 act: 6.9*; LXR ag: 0; hcDAF12 conf: 1

What do the screens show for `COC(=O)[C@]12C[C@H](CC(=O)N3CCSCC3)C(=O)N(Cc3ccc(Cl)cc3Cl)C1=C[C@H](C(C)(C)C)O[C@@H]2C`?
DAX1 inh-1: -1; hgDAF12 agonist: 1; ssDAF12 agonist: -1; hcDAF-12 act: -3

Results for O=C(Nc1ccc(-c2ccc([N+](=O)[O-])cc2)cc1)c1ccccc1F ?
DAX1 inh-1: 1; hgDAF12 agonist: 0; DAX1 inh-2: 2; ssDAF12 agonist: -2; hcDAF-12 act: 1

What do the screens show for `COc1nc2c(C)cccc2cc1-c1noc(-c2ccco2)n1`?
DAX1 inh-1: 1; hgDAF12 agonist: 2; DAX1 inh-2: 0; ssDAF12 agonist: 0; hcDAF-12 act: 6.9*; LXR ag: 0; hcDAF12 conf: 5

Results for O=C(CNc1ccc2ccccc2c1)N/N=C/c1ccncc1 ?
DAX1 inh-1: 0; hgDAF12 agonist: 3; DAX1 inh-2: 0; ssDAF12 agonist: 0; hcDAF-12 act: 8.0*; LXR ag: 0; hcDAF12 conf: 1

Results for CCOC(=O)c1ccc2c(c1)NCc1cccc(OC)c1O2 ?
DAX1 inh-1: 1; hgDAF12 agonist: 13*; DAX1 inh-2: 1; ssDAF12 agonist: 1.1*; hcDAF-12 act: 6.6*; LXR ag: 1; hcDAF12 conf: 7.9*

How did C(=N\Nc1ccccc1)/c1nc2ccccc2s1 do in these assays?
DAX1 inh-1: 3; hgDAF12 agonist: 24*; DAX1 inh-2: 4.8*; ssDAF12 agonist: 3.8*; hcDAF-12 act: 18*; LXR ag: 3; hcDAF12 conf: 23*

Results for CN(C(=O)COc1cc(=O)n(C)c2ccccc12)c1ccc(Br)cc1 ?
DAX1 inh-1: 0; hgDAF12 agonist: 1; DAX1 inh-2: 1; ssDAF12 agonist: 0; hcDAF-12 act: 6.8*; LXR ag: 0; hcDAF12 conf: 3

How did O=C(Nc1ccc2c(c1)OCCO2)C(c1ccncc1)n1c(=O)c(-c2cc3ccccc3[nH]2)nc2ccccc21 (stereo not drawn) do in these assays?
DAX1 inh-1: 3; hgDAF12 agonist: 12*; ssDAF12 agonist: 1.6*; hcDAF-12 act: 8.8*; LXR ag: 1; hcDAF12 conf: 15*

What do the screens show for `N/C(=N\c1nc2ccccc2o1)NC(=O)/C=C/c1ccccc1`?
DAX1 inh-1: 0; hgDAF12 agonist: -3; DAX1 inh-2: 0; ssDAF12 agonist: -3; hcDAF-12 act: -2

What do the screens show for `Cc1ccc(-c2nc3c4ccccc4ccn3c2CN2CCCCC2)cc1`?
DAX1 inh-1: 0; hgDAF12 agonist: 2; DAX1 inh-2: 3; ssDAF12 agonist: 0; hcDAF-12 act: 6.7*; LXR ag: 0; hcDAF12 conf: 6

Results for Cc1ccc(CSc2nnc(-c3cc(-c4ccc(C)cc4)n[nH]3)n2N)cc1 ?
DAX1 inh-1: 0; hgDAF12 agonist: -1; ssDAF12 agonist: -1; hcDAF-12 act: -2

Results for Cc1nc(-c2ccccc2)cs1 ?
DAX1 inh-1: 0; hgDAF12 agonist: 0; DAX1 inh-2: 0; ssDAF12 agonist: -1; hcDAF-12 act: -1

How did O=C(Nc1ncccc1O)c1ccc(Cl)c(S(=O)(=O)N2CCCCCC2)c1 do in these assays?
DAX1 inh-1: 1; hgDAF12 agonist: -1; DAX1 inh-2: -1; ssDAF12 agonist: -1; hcDAF-12 act: -1

How did O=C(O)Cc1sc(Nc2ccccc2)nc1-c1cccs1 do in these assays?
DAX1 inh-1: 1; hgDAF12 agonist: 10; DAX1 inh-2: 7.8*; ssDAF12 agonist: 0; hcDAF-12 act: 6.9*; LXR ag: 0; hcDAF12 conf: 4

Results for Cc1ccc(S(=O)(=O)N2CC[C@@]3(Cc4ccccc4)Cc4ccccc4C[C@@H]23)cc1 ?
hgDAF12 agonist: 0; ssDAF12 agonist: -2; hcDAF-12 act: 0

What do the screens show for `COc1ccc(NC(=O)OCCN2CCCC23CCC(c2ccccc2)CC3)cc1` (stereo not drawn)?
hgDAF12 agonist: 1; ssDAF12 agonist: -2; hcDAF-12 act: -1

What do the screens show for `CCCn1nc(NC(C)=O)c2cc3cccc(C)c3nc21`?
DAX1 inh-1: 0; hgDAF12 agonist: -2; DAX1 inh-2: 0; ssDAF12 agonist: -1; hcDAF-12 act: -2
